# Test results: PubChem BioAssay AID743279 (National Center for Advancing Translational Sciences (NCATS), 2014)
# In all, about 360,000 compounds went through this assay and about 17,000 (4.7%) were called active. Roughly 5% stayed inconclusive and do not appear here. Shown is part of a subset that was picked to be rich in actives. A number with no mark means an inactive call. Rule as the data show it: active = activity change below about -50%; inconclusive = mostly about -30% to -49%; inactive = weaker than that.
# Experiment: qHTS for Inhibitors of Inflammasome Signaling: IL-1-beta AlphaLISA Primary Screen
# Conditions: THP-1 LPS/ATP IL-1B secretion, 16 h, at 57.5 µM, active compounds read low
# Excerpt: Inflammasomes are a set of intracellular multi-protein complexes that enable autocatalytic activation of inflammatory caspases and drive the innate immune response to counter harmful agents. […] A qHTS assay, based on AlphaLISA technology, was developed to screen the Molecular Libraries Small Molecule Repository (MLSMR) to look for novel inflammasome inhibitors. The assay detects IL-1B using AlphaLISA anti-IL-1B acceptor and donor beads. A decreased emission signal, indicating reduced IL-1B secretion, is the desired outcome for this assay. NIH Chemical Genomics Center [NCGC] NIH Molecular Libraries Probe Centers Network [MLPCN] MLPCN Grant: MH095513 Assay Provider: Shyam Biswal Ph.D., Johns Hopkins University Immunity. 2012 Jul 27;37(1):85-95. PMID: 22819042 [2] Curr Pharm Des. 2012;18(16):2320-8. PMID: 22390695
# Three microliters containing 3000 THP-1 cells were dispensed into the wells of solid, white, tissue culture treated Greiner 1,536-well plates. Library compounds and positive control, Glyburide, were pin-transferred (23 nL) by a Kalypsys pin-tool equipped with a 1,536-pin array, resulting in final compound concentration ranges of 2.5 nM to 57.5 uM. After 1 hr of cell culture incubation (37 °C, 5% CO2), 1 microL of 1 microg/mL lipopolysaccharide (250 ng/mL, final) and 5 mM ATP (1.25 mM, final) were added to stimulate the cells. After 16 hr of cell culture incubation with the compounds, 1.5 uL of anti-IL-1B acceptor beads (6 ug/mL, final) and biotinylated antibody (0.6 nM, final) were added to the plate, followed by a 1 hr incubation at ambient temperature. To detect the secreted IL-1B, 1.5 uL of AlphaLISA SA-Donor beads (24 ug/mL, final) were added, followed by 30 min of incubation in the dark at ambient temperature. The AlphaLISA signal was read by a PerkinElmer EnVision plate reader with an ultrasensitive luminescence detector and 1536 Plate HTS AlphaScreen aperture (excitation of 680nm and emission of 615nm).
# % is scaled to controls: 0 for no effect and ±100 for the full control effect.
row,SMILES,activity change
1,O=C(c1ccccc1[N+](=O)[O-])N1CCC2(CC1)OCCO2,-4.53%
2,N#CC1=C(N)Oc2c(c(=O)oc3ccccc23)C1c1ccccc1OC(=O)c1cccs1 (stereo not given),-86.1% (active)
3,COC(=O)C1=C(c2ccc(F)cc2OCc2ccccc2)C[C@@H]2CC[C@H]1N2C(=O)NCc1ccc(Cl)cc1,-55.3% (active)
4,c1cc2c(c(NC3=NCCCS3)c1)CCCC2,-2.25%
5,CN1CCN(/N=C/c2c[nH]c3ccccc23)CC1,7.92%
6,CCNc1nc2[nH]c(=O)c3c(c2s1)OC(N)=C(C#N)C3c1cccs1 (stereo not given),-64% (active)
7,CC(CC(C#N)(c1ccccc1)c1ccccc1)N1CCCCC1 (stereo not given),-2.29%
8,CC12CCC3C(CCC4CC(=O)CCC43C)C1CC(=NO)C2=O (stereo not given),-101% (active)
9,C[C@H]1CN([C@@H](C)CO)C(=O)CCCn2nncc2CO[C@H]1CN(C)C(=O)Oc1cccc2ccccc12,24.1%
10,CN(C)c1ccc(/C=C2\CC3C4CC=C5CC(O)CCC5(C)C4CCC3(C)C2=O)cc1 (stereo not given),0.523%
11,CC1([N+](=O)[O-])COP(=O)(Nc2ccc(F)cc2)OC1 (stereo not given),15.6%
12,CNC(=O)N(C)c1nnc(C(C)(C)C)s1,17.7%
13,COC(=O)C1=C(c2ccc(F)cc2OCc2ccccc2)C[C@@H]2CC[C@H]1N2C(=O)NCc1ccc(OC)c(OC)c1,-5.32%
14,CCCCCCCCCCCCn1ccc(=N)cc1,-100% (active)
15,O=c1[nH]c2ccccc2n1C1CCN(C(c2ccccc2)c2nnnn2Cc2ccccc2)CC1 (stereo not given),-56.7% (active)
16,Cc1ccc(C(C)C)c(OCC(=O)N2CCN(CC(=O)N3CCOCC3)CC2)c1,-9.54%
17,CSCCC(c1nnnn1C(C)(C)C)N1CCC(n2c(=O)[nH]c3ccccc32)CC1 (stereo not given),-2.99%
18,CC1=CC(=Cc2sc3ccccc3[n+]2C)C=C(C)O1,-51.7% (active)
19,CC1C2Cn3c(nc4ccccc43)C1N(C)O2 (stereo not given),32.4%
20,COc1ccc(Br)cc1CNCCc1cccc(Cl)c1,-72.2% (active)

row,SMILES,activity change
1,O=c1c2ccccc2nc(-c2ccccc2)n1-c1ccccn1,17.2%
2,CC1=C(C(=O)Nc2ccccc2)S(=O)(=O)CCO1,-86.7% (active)
3,O=C(COC(=O)c1ccccc1)Nc1ccc(Cl)cc1C(=O)c1ccccc1,15.9%
4,C[C@]12CCC3C(CC[C@H]4C[C@@H](O)CC[C@]34C)C1C[C@@H](O)[C@H]2O (stereo not given in full),24.7%
5,ClC(Cl)(Cl)c1ccccc1,-9.44%
6,CC1CCC(N(C)C2CCN(C)CC2)CC1 (stereo not given),0%
7,COc1ccc(CNCCc2ccc3c(c2)OCO3)c(OC)c1OC,-11.8%
8,CC(Cc1ccccc1)NCCC(c1ccccc1)c1ccccc1 (stereo not given),-64.4% (active)
9,COc1cc(-n2c(=S)[nH]c3ccc(C)cc3c2=O)c(Cl)cc1Cl,71.7%
10,O=C1NC(=O)N(c2ccccc2)C(=O)/C1=C/c1ccc([N+](=O)[O-])s1,-11.6%
11,C[C@]12CC[C@H](O)C[C@H]1CC[C@@H]1C2CC[C@]2(C)[C@@H](C3=CC(=O)OC3)[C@@H](O)C[C@]12O (stereo not given in full),-21.6%
12,c1ccc(C(CN2CCCCC2)c2ccccc2)cc1,-8.96%
13,COc1ccc(C2C=C(C)Oc3c2c(=O)oc2ccccc32)cc1OC (stereo not given),7.28%
14,O=C(NC1CCCCC1)N1Cc2cc(N3CCCCC3)ccc2-n2nncc2C1,-7.47%
15,CC(=O)NCC1=C(c2ccc3ccccc3c2)C[C@@H]2CC[C@H]1N2Cc1ccco1,-3.75%
16,CCOC(=O)C1(c2ccccc2)CCN(CC(O)c2ccc(NC(C)=O)cc2)CC1 (stereo not given),-10.2%
17,O=C(O)C1CSC(c2cccnc2)N1 (stereo not given),0%
18,COc1ccc(NC(=O)N2Cc3ccccc3-n3nncc3C2)cc1,-5.29%
19,COc1ccc2c(c1)NP(=S)(c1ccccc1)N2 (stereo not given),-12.5%
20,COC(=O)[C@@H]1C(OC(=O)c2ccccc2)CC2CCC1N2C (stereo not given in full),-10.2%

row,SMILES,activity change
1,CCC1(C)CC(CCNCc2ccc(N(C)C)cc2)(c2ccc(F)cc2)CCO1 (stereo not given),-72.1% (active)
2,COCc1cc(OC(=O)N(C)C)nc(-c2ccc(C)c(Cl)c2)n1,-2.68%
3,CC1(C)Cc2c(C#N)c(N3CCNCC3)nc(-c3ccco3)c2CS1,-50.4% (active)
4,Cc1ccc(OC(=O)N(C)C[C@@H]2OCc3cnnn3CCCC(=O)N([C@H](C)CO)C[C@@H]2C)cc1,37.1%
5,CC(C)c1ccc(OCC(=O)N2CCCN(C)CC2)cc1,-17.5%
6,COC(=O)COc1cc(C)cc2oc(=O)c3c(c12)CCCC3,22.7%
7,Cc1ccnc(-n2c(C)cc(/C=C3\C(=O)NC(=S)N(C)C3=O)c2C)c1,-79.4% (active)
8,CN1CCN(C(=S)SCC(=O)Nc2ccc(Cl)cc2C(=O)c2ccccc2)CC1,-88% (active)
9,Clc1cccc(Cl)c1Cl,-12.8%
10,CCOC(=O)CNC(=O)N1Cc2cc(N3CCCCC3)ccc2-n2nncc2C1,-5.99%
11,c1ccc(N2Cc3ccccc3-n3nncc3C2)nc1,12.3%
12,CC1CC=CCC12C(=O)NC(=S)NC2=O (stereo not given),5.3%
13,O=C(c1cc2nc(-c3ccccc3)cc(-c3ccccc3)n2n1)N1CCC2(CC1)OCCO2,-87.9% (active)
14,O=C(CCN1CCCCC1)NCC(=O)Nc1ccc(Br)cc1C(=O)c1ccccc1,-10.3%
15,COC(=O)C1=C(c2ccccc2)C[C@@H]2CC[C@H]1N2C(=O)N1CCCCC1,-19.1%
16,C[C@]12CCCCC1=CC(=O)C1C2CC[C@@]2(C)C1C[C@@H](F)[C@@H]2O (stereo not given in full),0.0265%
17,CCOC(=O)C1SC2(C(F)(F)C(F)F)CC1(O)c1c(c(OC)c3occc3c1OC)O2 (stereo not given),0%
18,O=C(c1cc(-c2ccncc2)nc2ccccc12)N1CCC2(CC1)OCCO2,0%
19,COc1ccc(-n2nnnc2C(c2cccc3ccccc23)N2CCC(n3c(=O)[nH]c4ccccc43)CC2)cc1 (stereo not given),-8.75%
20,Cn1c(O)c(C(=Nc2ccc(F)cc2)c2ccccc2)c(=O)n(C)c1=O,3%
